Hits are enriched below; roughly 2.4% of the tested compounds scored in any of these assays.
D2 ag-1 = D2 dopamine receptor (human) agonism | HEK293 T-REx D2 cells, calcium flux agonist mode | activation, % at 2 µM | hit rate 0.53% among 340,000 | AID 485358;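 active = activation over 3 SD above normal in the single-dose calcium agonist read, cut at about 30% in these data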; also: 0% is about no effect
Target sequence (P14416 whole entry, looked up): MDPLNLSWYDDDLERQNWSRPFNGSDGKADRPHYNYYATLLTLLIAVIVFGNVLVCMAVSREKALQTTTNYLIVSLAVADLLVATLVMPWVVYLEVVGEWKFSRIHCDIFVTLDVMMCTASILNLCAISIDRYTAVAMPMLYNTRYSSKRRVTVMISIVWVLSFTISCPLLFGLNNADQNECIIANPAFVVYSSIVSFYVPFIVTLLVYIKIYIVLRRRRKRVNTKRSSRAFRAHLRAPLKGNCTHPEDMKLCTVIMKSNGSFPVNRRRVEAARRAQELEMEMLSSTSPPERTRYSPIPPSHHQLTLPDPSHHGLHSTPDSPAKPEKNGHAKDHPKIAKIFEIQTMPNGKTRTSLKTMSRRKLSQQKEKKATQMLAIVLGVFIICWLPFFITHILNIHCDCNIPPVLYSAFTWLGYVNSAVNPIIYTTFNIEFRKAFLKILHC
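Tetracycline-induced HEK293 Trex cells with D2 receptor force-coupled to calcium signaling, plated overnight at 30 C and loaded with no-wash calcium dye. Calcium flux read kinetically for 180 s after compound addition; responses flag agonists.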
D2 antagonist = antagonists of human D2 dopamine receptor. HEK293 TREx D2 cells, calcium flux, dopamine EC80. inhibition, % at 10 µM. hit rate 2% among 340,000. P14416; in the data active = inhibition above about 30%; inactive = below that, where a call was filed; also: 0% is about no effect
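Measurement of antagonist activity uses fluorescent calcium dye in inducible HEK293 T-REx D2 cells: 10 s baseline, compound addition with 180 s read, EC80 dopamine addition with a further 180 s read.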
D2 ag-2 = agonists of human D2 dopamine receptor (beta-arrestin). DiscoveRx PathHunter D2 beta-arrestin, luminescence, 90 min; 100% = 57 uM dopamine signal. activation, % (concentration not given with the values). hit rate 0.084% among 360,000; in the data active = activation above about 40%; inconclusive = between about 15% and that limit
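DiscoveRx PathHunter D2 beta-arrestin cells (2,100/well) attached overnight, then compound-stimulated 90 min at 37 C in HBSS/10 mM HEPES/0.1% Tween-20 buffer; beta-galactosidase complementation read by luminescence after 1 h at ambient temperature. Dopamine 57 uM final (EC100) as control.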
D2 PAM-1 = positive allosteric modulators of human D2 dopamine receptor. P14416. HEK293 T-REx D2, calcium flux, EC20 dopamine potentiation. potentiation, % at 10 µM. hit rate 0.34% among 340,000. AID 485347;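 active = potentiation over 3 SD above the plate norm, cut at about 30% in these data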; also: 0% is about no effect
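Using a no-wash calcium dye in inducible, force-coupled HEK293 Trex cells expressing D2, we tracked fluorescence each second for 180 s after compound, then for 180 s after EC20 dopamine to detect augmented signalling.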
D2 PAM-2 = positive allosteric modulators of human D2 dopamine receptor | P14416 | DiscoveRx D2 beta-arrestin cells, luminescence, 90 min; 100% = 57 uM dopamine signal | potentiation, % (concentration not given with the values) | hit rate 0.23% among 360,000; in the data active = potentiation above about 50%; inconclusive = mostly about 30% to 49%
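PathHunter beta-arrestin assay in DiscoveRx D2 cells. Compounds were added with an EC20 of dopamine (50 nM final) for 90 min at 37 deg C. Luminescence was read 1 h after detection reagent, with 57 uM dopamine as the EC100 control.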
* hit, by the source's call; ? = inconclusive; · = not tested or not shown.

SMILES	D2 ag-1	D2 antagonist	D2 ag-2	D2 PAM-1	D2 PAM-2
COC(=O)c1ccc(CNC(=O)C(C)N=C2NS(=O)(=O)c3ccccc32)cc1 (centres undefined)	0	44*	-3	-21	-38
Cc1nn(C)c(C)c1NC(=O)CCCSc1nc(-c2ccco2)cc(C(F)(F)F)n1	·	·	1	·	-1
Cc1ccc(/C=N/Nc2ccc(Cl)c(C(=O)O)c2)s1	-1	-7	5	9	51*
O=C(CCN=C1NS(=O)(=O)c2ccccc21)OCc1nnc(-c2ccc([N+](=O)[O-])cc2)o1	·	·	14	·	69*
CCN(CC(=O)Nc1ccccc1C(F)(F)F)C(=O)c1ccc2c(=O)n3c(nc2c1)CCC3	1	-6	1	8	2
Nc1nnc(CC(=O)N/N=C/c2cccc(OCCOc3ccccc3)c2)s1	-1	31*	-1	0	21
Cc1ccccc1C(=O)NNC(=O)C(=O)Nc1cccc(Cl)c1C	1	-10	-4	10	-13
CCOCCCNCc1ccc(OC)c(OC)c1	-1	36*	-1	-6	-13
Cc1cccc(NC(=O)CN(C)C(=O)c2ccc3ccccc3n2)c1C	-1	30*	-8	5	-17
COc1ccccc1Nc1nc(NCCC(C)C)nc(N)c1[N+](=O)[O-]	0	12	-4	4	-8
CC(Oc1cccc(F)c1)C(=O)/C=C\N(C)C (centres undefined)	-1	0	-2	6	-5
COc1ccc(C(CC(=O)O)NC(=O)C2CCCCC2)cc1 (centres undefined)	1	14	-2	8	-3
O=C(Nc1ccccc1N1CCOCC1)c1cccc(NS(=O)(=O)c2ccc(F)c(F)c2)c1	-1	48*	12	-18	3
CC(=O)Nc1nonc1-c1nc2ccccc2n1C	-1	-3	-1	8	-8
Cc1ccc2[nH]c3c(c2c1)CCN(C)C3	1	34*	-5	-16	-5
CC(=O)N1CCN(C(=O)c2cc(S(=O)(=O)N(C)Cc3ccccc3)ccc2Cl)CC1	1	30*	0	26	14
COc1ccc(CN([C@H](CO)CC(C)C)S(=O)(=O)N(Cc2ccccc2)[C@H](CO)CC(C)C)cc1	·	·	1	·	-7
CCCSc1ccc([C@@H]2[C@@H]3C(=O)N(C)C(=O)[C@@H]3[C@]3(C(=O)OC)CCCCN23)cc1OC	2	35*	-1	4	-11
O=C(Nc1cccc(C(=O)O)c1)Nc1ccc2c(c1)OCO2	0	-7	0	-13	-4
CN(C)/C=N/c1cc(=O)[nH]c(=O)n1Cc1ccccc1	0	40*	-2	6	-24
O=C(O)c1ccccc1C(=O)NC1Cc2ccccc2C1	35*	6	1	-11	4
Cc1ccc(C2N(c3ccc(Cl)c(Cl)c3)C(=O)C3CCCN32)o1 (centres undefined)	1	-5	-2	0	-10
CCCCC(O)(CCCC)C(=O)N/N=C(\C)c1ccc(Cl)cc1	-2	-4	1	-11	-14
Nc1cc(N)nc(SCc2ccccc2)n1	0	-14	0	-11	0
COCCNC(=O)c1c[nH]c2ccc(S(=O)(=O)N3CCOCC3)cc2c1=O	1	46*	-2	-8	-4
SMILES	D2 ag-1	D2 antagonist	D2 ag-2	D2 PAM-1	D2 PAM-2
CCc1[nH]nc(C(=O)N2CCCC(Nc3cccc(F)c3)C2)c1C (centres undefined)	0	-15	3	11	75*
COC(=O)c1ccc(C)c(NC(=O)CCc2ccc(OC)cc2)c1	-1	-11	0	-3	-7
C=CCn1c(-c2ccc(Cl)cc2)cnc1SC(C)C(N)=O (centres undefined)	-1	-9	-6	-5	-4
CC1CC(C)CN(c2ccc(-n3cnnn3)cc2[N+](=O)[O-])C1 (centres undefined)	0	-4	-7	1	2
CC1CCC(NC(=O)c2ccc3c(c2)S(=O)(=O)c2ccccc2C3=O)CC1 (centres undefined)	·	·	5	·	-1
O=C(CSc1ncnc2nc[nH]c12)c1ccc([N+](=O)[O-])cc1	-1	-1	14	3	56*
Cc1cc(C(=O)COC(=O)Cn2cnc3c2c(=O)n(C)c(=O)n3C)c(C)n1C	0	45*	-1	9	-9
COc1ccc(/C=C2\SC(=O)N(CCNC(=O)C3CC(=O)N(c4ccccc4)C3)C2=O)cc1 (centres undefined)	0	-8	1	37*	2
Cc1ccc(S(=O)(=O)Cc2ccc(C(=O)N3CCN(Cc4ccccc4)CC3)o2)cc1	-1	-9	·	51*	·
COCCCNc1nc2c(c(=O)n(C)c(=O)n2C)n1Cc1cccc(OC)c1	0	40*	1	14	-9
O=C1C(=C2SCCCS2)CC/C1=C\c1ccc(F)cc1	0	-19	0	-6	-1
COc1ccc2c(c1)CCc1sc(NC(=O)c3ccco3)nc1-2	-1	-2	5	30*	4
COc1ccc(OC)c(NC(=O)COC(=O)COc2ccc(Nc3ccccc3)cc2)c1	·	·	-2	·	-5
Cc1ccccc1C(=O)NCCCc1ccccc1	3	5	-1	2	-9
CCCCCNCc1cccn1C	0	10	-2	-14	-10
Cc1ccc2nc(SCC(=O)N/N=C/c3ccc(C(=O)O)cc3)cc(C)c2c1	0	-4	-3	4	9
CCN(CCO)C(=S)Nc1cc(S(=O)(=O)N(C)C)ccc1C	2	51*	-3	-24	-11
COC(=O)CC(NC(=O)c1ccco1)c1cccc2ccccc12 (centres undefined)	0	8	-1	10	-10
COC(=O)c1cn(C(=O)c2ccc3c(c2)OCO3)c2ccccc12	·	·	-10	·	-13
Cc1ccc2[nH]c3c(c2c1)CCCC3NC(=O)CCl (centres undefined)	1	-12	-4	5	-4
Cc1nc(N2CCOCC2)c2c(C(=O)N3CCN(c4ccccc4F)CC3)c(C)oc2n1	2	·	·	2	·
CCOc1cccc(N2CCN(CCNC(=O)Nc3ccc(C)cc3)CC2)c1C	3	44*	-4	-19	-2
C=CCNC(=S)NNC(=O)CC12CC3CC(CC(C3)C1)C2	0	34*	-3	-5	-6
COC(=O)c1ccc(CNC(=O)c2cc(S(=O)(=O)NCc3ccccc3)ccc2C)cc1	·	·	-2	·	-18
CCOc1ccc(NC(=O)CN(C)C(=O)CC2CCCCC2)cc1OCC	0	3	3	-11	-1
SMILES	D2 ag-1	D2 antagonist	D2 ag-2	D2 PAM-1	D2 PAM-2
Cn1c(=O)c2sccc2n2c(CCCC(=O)NCc3ccc(F)cc3)nnc12	2	-12	-1	33*	-8
CN(Cc1ccco1)C(=O)CSc1nc(C2CC2)n(-c2ccccc2)n1	-1	8	3	-5	22
COc1ccc(C2CC(=O)N3CN(C4CCCCC4)CSC3=C2C#N)cc1 (centres undefined)	-1	·	·	-8	·
Cc1ccc2[nH]c3nc(N/N=C/c4cccc(O)c4)nnc3c2c1	0	37*	-1	-11	-2
Clc1ccccc1OCCN1CCC(Cc2ccccc2)CC1	0	63*	1	-20	-14
Cc1cccc(NC2=NC(=S)N(c3ccc(C(=O)O)cc3)C23CCCCC3)c1	·	·	-4	·	2
